Source: article PMC12136788
Numbering of substitutions follows the chain as printed. In all, about 24,000 sequences were measured (“enrichment r”: median about 0.99, highest 2% from about 3.7 on). The list comes from a sample in which the highest values are over-represented; it also holds similar and randomly drawn sequences.

T1: UNK ZnF1-3 (human, UniProt Q9C0B0 31-174)
T1 sequence: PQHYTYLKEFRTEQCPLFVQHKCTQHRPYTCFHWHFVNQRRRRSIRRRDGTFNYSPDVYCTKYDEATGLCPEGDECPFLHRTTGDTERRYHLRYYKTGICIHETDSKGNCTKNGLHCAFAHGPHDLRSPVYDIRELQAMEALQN

B1: chr2:153237265:153237266:-_ENSMUSG00000061411_ENSMUST00000109784|mus_mus|mus_mus_mus_hu_False|78_98 (ssRNA)
RNA: GGGAGUUCUACAGUCCGACGAUCAAAAAAAAAAAAAGAAAAGUGUCCUUGUGCCCAAAGUCUCAGAUGCUUGGAGUGUGGCUAGAAACAGCUCUUUUGGAUCCCACCUCUUUCAAAAACAAAAUGUACCAACUGGUGAGGCAGCAACAGAGGAUUGAGCAUCA
B2: chr2:153237265:153237266:-_ENSMUSG00000061411_ENSMUST00000109784|mus_mus|mus_mus_mus_hu_False|58_78 (ssRNA)
RNA: B1 RNA with G37A, U78C, G79A
B3: chr2:153237265:153237266:-_ENSMUSG00000061411_ENSMUST00000109784|mus_mus|mus_mus_mus_hu_False|78_108 (ssRNA)
RNA: B1 RNA with A32G, G37A
B4: 112580157_112582736_3545_CDS_ENSG00000153107_ENST00000341068|human|control|control (ssRNA)
RNA: GGGAGUUCUACAGUCCGACGAUCCAAAUCUCUUAAAGUGAAUCCUACAUUAGUCAUCCAGACAACCAAUCUUUCAGCUAGACUAGAAACAGAUGUAGAAUGCCUGAAACUAAACCUGUUUUCCUCUUGUUCUACUUGCAACUUCAACAGAGGAUUGAGCAUCA
B5: chr2:153237265:153237266:-_ENSMUSG00000061411_ENSMUST00000109784|mus_mus|FALSE|FALSE (ssRNA)
RNA: GGGAGUUCUACAGUCCGACGAUCAAAAAAAAGAAAAGAAAAGUGUCCUUGUGCCCAAAGUCUCAGAUGCUUGGAGUGCAGCUAGAAACAGCUCUUUUGGAUCCCACCUCUUUCAGAAAACAGUGUACCAACUGGUGAGGCAGGCAACAGAGGAUUGAGCAUCA
B6: chr2:153237265:153237266:-_ENSMUSG00000061411_ENSMUST00000109784|mus_mus|mus_mus_mus_hu_False|78_78 (ssRNA)
RNA: B1 RNA with G37A
B7: chr2:153237265:153237266:-_ENSMUSG00000061411_ENSMUST00000109784|mus_mus|mus_mus_mus_hu_False|28_78 (ssRNA)
RNA: B1 RNA with G37A, A115G
B8: 61074685_61077595_487_3pUTR_ENSG00000119541_ENST00000238497|human|control|control (ssRNA)
RNA: GGGAGUUCUACAGUCCGACGAUCUCUUUUUUUCAGGAUCAUCAGAUUCUCCUUCCCCAUCACUGUCAUUCCCCUUCUCAUCUGCUGGACUCGGCUGUCCUUCUUUCACUGGCUUCUGUGCUUUUUUCUCUUUAUUUUUCAGGUCAACAGAGGAUUGAGCAUCA
B9: chr7:149068622:149068623:-_ENSMUSG00000025139_ENSMUST00000001950|mus_hu|mus_mus_mus_hu_False|8_28 (ssRNA)
RNA: GGGAGUUCUACAGUCCGACGAUCGUGAGGCCUCUGAGUGUGGCUUGUGGUCUGUCCUGGGUUAGAGUUGUUAAUAUCACGGAACAUACCAUCUAGAACGUUCCAGUCUGCCUGACUACCUUCAUUCGCAAGAGGGCAGAAAUCCAACAGAGGAUUGAGCAUCA
B10: chr5:138634757:138634758:+_ENSMUSG00000036968_ENSMUST00000110934|mus_hu|FALSE|FALSE (ssRNA)
RNA: GGGAGUUCUACAGUCCGACGAUCGUAGACCAAGUAUCUAUCCCACCUAAAUUAUCAGCAACUCCAGGCCAUGACCCAGUGUCCCAUUCUCCUUCACGGUUUGCUGGUGUGUAGCCUCCUGGAUACAGGCAAUGUAUAUAGAUCCAACAGAGGAUUGAGCAUCA
B11: chr17:56552419:56552420:-_ENSMUSG00000013236_ENSMUST00000086828|mus_mus|mus_mus_mus_hu_False|8_88 (ssRNA)
RNA: GGGAGUUCUACAGUCCGACGAUCAAAAAAUACACUAUUUAAAAAAAAAAGAAAAAAACGGGAUACAGUUACACUGAGAGUUUUAAAAGAAAGCUGGAUUCUGGUCCCAGCCCAGUGUCCCCAGGCUGAGUGCGGAAGAGGAGCCAACAGAGGAUUGAGCAUCA
B12: chr17:56552419:56552420:-_ENSMUSG00000013236_ENSMUST00000086828|mus_mus|mus_mus_mus_hu_False|28_88 (ssRNA)
RNA: GGGAGUUCUACAGUCCGACGAUCAAAAAAUACACUAUUUAAAAAAAAAAGAAAAAAACGGGAUACAGUUACACUGAGAGUUUUAAAAGAAAGCUGGAUUCUGGUCCUUGCCAAAAGUCCCCAGGCUGCAGAGCGGGGAGGAGCCAACAGAGGAUUGAGCAUCA
B13: chr17:56552419:56552420:-_ENSMUSG00000013236_ENSMUST00000086828|mus_mus|mus_mus_mus_hu_False|88_88 (ssRNA)
RNA: B12 RNA with U107C, U108A, A112C, A114G, A115U
B14: chr17:56552419:56552420:-_ENSMUSG00000013236_ENSMUST00000086828|mus_mus|mus_mus_mus_hu_False|58_88 (ssRNA)
RNA: B12 RNA with G77C, G79C, U81A, U107C, U108A, A112C, A114G, A115U
B15: 30734625_30737523_1216_CDS_ENSG00000101337_ENST00000398022|human|control|control (ssRNA)
RNA: GGGAGUUCUACAGUCCGACGAUCCAGGGAGCUGAGGAUCAUGGGGUACUGGGGGGGCCUGAAGACGUCGCCGUGCACCAACUUCCACCCAGACUCCUCCAUGGUGUCUUCAAUGUCAUCCUCCUUGUUGUAGUUGGCAAUGUCCAACAGAGGAUUGAGCAUCA
B16: chr7:149068622:149068623:-_ENSMUSG00000025139_ENSMUST00000001950|mus_hu|mus_mus_mus_hu_False|68_68 (ssRNA)
RNA: GGGAGUUCUACAGUCCGACGAUCGUGAGGCCUCUGAGUGUGGCUUGUGGUCUGUCCUGGGUUAGAGCUGCUGGUAACACGGAACAUACCAUCUAGAACGUUCCAGUCCCGCCUGACACCUUCAUUCCCAAUGGAGAAGAAAUCCAACAGAGGAUUGAGCAUCA
B17: chr1:93299114:93299115:+_ENSG00000122406_ENST00000370321|hu_hu|motif|central (ssRNA)
RNA: GGGAGUUCUACAGUCCGACGAUCUUGUAUCACCAAGCGUUUCCGAGCAUAAUAAUCAGUUUUACCCUCUCGUCGUCUUCGGAAUUUCACUUGGUAUCUCUUAAAGUAGGCCUUAUUCUUAACAACUUUAACAAACCCCAUCCUCAACAGAGGAUUGAGCAUCA
B18: chr3:32335226:32335227:+_ENSMUSG00000027665_ENSMUST00000108243|mus_mus|motif|central (ssRNA)
RNA: GGGAGUUCUACAGUCCGACGAUCGGCCUCUCUGAACAGUUCAUGUUUGAUGGUGACGAGUGUGGCCUCACGGAGGCAUUCGGAAGUCACUAUCAUUCCAUUGGGGAGUAAACAUUCCACUAGGAUUCGUGGGGGCAUCAAGUGCAACAGAGGAUUGAGCAUCA
B19: chr7:54825262:54825263:-_ENSG00000132432_ENST00000352861|hu_hu|hu_hu_hu_mus_False|48_78 (ssRNA)
RNA: GGGAGUUCUACAGUCCGACGAUCCUGCCGGCUGGGCUCCACAAACUGCAUUACCUGCAUGACUGCCGUUGGAUGGCGGAUUGAGAGUGCCAGGGACCGUAGCUCAGGAGAGAACCGAGCCCAACGGAACCGGAAGCUGGCAACCAACAGAGGAUUGAGCAUCA
B20: 93048056_93048176_2666_3pUTR_ENSMUSG00000020964_ENSMUST00000021347|mouse|control|control (ssRNA)
RNA: GGGAGUUCUACAGUCCGACGAUCCACUGAGAGUUGUCAUUCCGUAUGGCACUGAAACAAACAUUCACUGCAGCUCUGCCGAGAGCCGCGCAUCCCUGAAAAGGAAGGCAGCAGGUUCUAAGCAGCUUCUGGGAUUCAACACGCCAACAGAGGAUUGAGCAUCA
B21: chr17:56552419:56552420:-_ENSMUSG00000013236_ENSMUST00000086828|mus_mus|mus_mus_mus_hu_False|88_98 (ssRNA)
RNA: B12 RNA with U38A, U39A, U107C, U108A, A112C, A114G, A115U
B22: chrX:165757501:165757502:-_ENSMUSG00000031352_ENSMUST00000112115|mus_mus|FALSE|FALSE (ssRNA)
RNA: GGGAGUUCUACAGUCCGACGAUCAGCAGGAGAAGAUGCUGAGGCACCCAUGGCUGGAAUCACAGGGGUCACUCCCAAUCUAAAAUACCCAGCAAAACGGGAGGCAAGGAGCGGCGAAGGGCAGGAAGCCACCAGUGUUGCCUUCAACAGAGGAUUGAGCAUCA
B23: chr17:56552419:56552420:-_ENSMUSG00000013236_ENSMUST00000086828|mus_mus|mus_mus_mus_hu_False|48_88 (ssRNA)
RNA: B12 RNA with G88A, G92A, C93U, U94A, G95A, U107C, U108A, A112C, A114G, A115U
B24: chr17:56552419:56552420:-_ENSMUSG00000013236_ENSMUST00000086828|mus_mus|mus_mus_mus_hu_False|1_88 (ssRNA)
RNA: B12 RNA with U107C, U108A, A112C, A114G, A115U, A138C, G139A, C143G
B25: chr17:56552419:56552420:-_ENSMUSG00000013236_ENSMUST00000086828|mus_mus|mus_mus_mus_hu_False|18_88 (ssRNA)
RNA: GGGAGUUCUACAGUCCGACGAUCAAAAAAUACACUAUUUAAAAAAAAAAGAAAAAAACGGGAUACAGUUACACUGAGAGUUUUAAAAGAAAGCUGGAUUCUGGUCCCAGCCCAGUGGCAGGCAGGGGCAGAGCGGGGAGGAGCCAACAGAGGAUUGAGCAUCA

molecular target: T1, UNK ZnF1-3; test: nsRBNS (natural sequence RNA bind-n-seq); RBNS binding buffer (assumed for nsRBNS): 25 mM Tris pH 7.5, 150 mM KCl, 3 mM MgCl2, 0.01% Triton X-100, 500 ug/ml BSA, 20 U/ml SUPERase-In, 4 C; UNK is unkempt and MSI1 is Musashi-1; names of the RNAs are library labels; protein concentration not given here; high values mean tight binding

Binder | binding signal
B1 | 4.81 enrichment R
B2 | 6.45 enrichment R
B3 | 3.65 enrichment R
B4 | 0.842 enrichment R
B5 | 1.55 enrichment R
B6 | 5.71 enrichment R
B7 | 4.56 enrichment R
B8 | 0.231 enrichment R
B9 | 0.726 enrichment R
B10 | 0.757 enrichment R
B11 | 6.77 enrichment R
B12 | 8.27 enrichment R
B13 | 7.69 enrichment R
B14 | 12.3 enrichment R
B15 | 0.573 enrichment R
B16 | 0.824 enrichment R
B17 | 0.572 enrichment R
B18 | 1.05 enrichment R
B19 | 1.55 enrichment R
B20 | 0.952 enrichment R
B21 | 16 enrichment R
B22 | 1.75 enrichment R
B23 | 16.3 enrichment R
B24 | 7.19 enrichment R
B25 | 9.03 enrichment R
